Measured values from PubChem BioAssay (NCI).
About 79,000 compounds went through this panel and 15% of them were active in at least one assay; those are over-represented in the sample as a whole. A number with no mark means an inactive call. Activity calls are given as the source filed them. Rule as the data show it: active = growth inhibition above about 70%; inactive = the rest.

Tests used:
[1] = NCI Yeast Anticancer Drug Screen. Data for the rad50 strain (AID 155);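 also: 0% = growth of vehicle-only cultures of the same strain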; conditions: S. cerevisiae rad50 strain growth inhibition; at 50.0 µM; hits give high values
Outline: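 Cells are treated with compound, grown, and their growth is then scored against vehicle-only cultures of the same repair-deficient yeast strain.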

[2] = NCI Yeast Anticancer Drug Screen. Data for the mec2-1 strain (AID 157); conditions: S. cerevisiae mec2-1 strain, at 50.0 µM, hits give high values
Outline: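 Strain: mec2-1 (DNA repair/cell cycle alteration). Compound exposure, then growth measured; inhibition expressed relative to vehicle.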

[3] = NCI Yeast Anticancer Drug Screen. Data for the sgs1 mgt1 strain (AID 161);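 also: 0% = growth of cultures given vehicle only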; conditions: S. cerevisiae sgs1 mgt1 strain, at 50.0 µM, hits give high values
Outline: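 Inhibition of yeast growth, normalised to vehicle-treated controls, is reported for a strain bearing genetic alterations in DNA damage repair.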

[4] = NCI Yeast Anticancer Drug Screen. Data for the bub3 strain (AID 167); conditions: S. cerevisiae bub3 mutant strain, at 50.0 µM, hits give high values
Outline: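 Part of a panel of yeast mutants defective in DNA damage repair or cell cycle regulation. Each strain is grown with compound, and inhibition is calculated relative to solvent-treated cultures.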

[5] = NCI Yeast Anticancer Drug Screen. Data for the mlh1 rad18 strain (AID 175); conditions: S. cerevisiae mlh1 rad18 strain growth inhibition; at 50.0 µM; hits give high values
Outline: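 Read-out is yeast growth inhibition, calculated against vehicle-only controls. The compound was applied to a strain engineered with DNA damage repair alterations.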

[6] = NCI Yeast Anticancer Drug Screen. Data for the cln2 rad14 strain (AID 165);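 also: 0% = growth equal to vehicle treated cultures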; conditions: S. cerevisiae cln2 rad14 strain, at 50.0 µM, hits give high values
Outline: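 Compounds are applied to the cln2 rad14 yeast strain, and growth is then compared with that of vehicle-treated cultures to give inhibition.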

SMILES	growth inhibition [1]	growth inhibition [2]	growth inhibition [3]	growth inhibition [4]	growth inhibition [5]	growth inhibition [6]
N#CC(NNC(=O)Cc1ccccc1)c1c(O)ccc2ccccc12 (stereo unspecified)	7.45%	-4.9%	4.5%	-3.15%	-7.25%	–
COc1ccc(CNc2nc3ccccc3nc2C(=O)O)cc1OC	1.9%	18.6%	4.4%	9%	-12.5%	–
Nc1nc(N)c2nc(/C=C/c3ccc4c(c3)OCO4)cnc2n1	-2.25%	-25.4%	-4.5%	-9.1%	-13.8%	–
OC1CCCCC1OC1CCc2ccccc2C1 (stereo unspecified)	19.1%	19.5%	-5.25%	50%	33.1%	–
CSc1nnn(C(C)(C)C)n1	5.35%	6%	-3.5%	-8.75%	8.8%	–
C1CCCCCc2c(-c3n[nH]c4c3CCCCCCCCCC4)n[nH]c2CCCC1	-8.1%	-1.45%	-8.2%	2.75%	43.8%	–
O=C(Nc1ccccc1CCl)Nc1ccccc1CCl (tested in a mixture with another compound)	7.6%	3.35%	-11.4%	-4.1%	15.4%	–
CN(CCC(=O)O)S(=O)(=O)c1ccccc1	-13.1%	-17.2%	-10.6%	-46.4%	-3.8%	–
CC1=NNC(=O)C1	4.65%	-0.4%	-8.1%	-3.2%	2.9%	–
CC(C)c1ccc([N+](=O)[O-])cc1	31.5%	11.1%	11.2%	5.95%	16.9%	–
CCOC(=O)c1cc(CC)[nH]c(=O)c1C#N	-19.1%	8.05%	-11.3%	5.4%	–	–
O=C1c2cccc3cc([N+](=O)[O-])cc(c23)C(=O)N1CCNCCNCCNCCN1C(=O)c2cccc3cc([N+](=O)[O-])cc(c23)C1=O	86% (active)	89% (active)	89.3% (active)	89.2% (active)	90.9% (active)	–
CS(=O)(=O)c1ccc2c(c1)-c1ccc([N+](=O)[O-])cc1C2=O	12.7%	8.8%	6.3%	-4%	-0.9%	–
CCOc1ncc(C(O)c2ccc(F)cc2)c(OCC)n1 (stereo unspecified)	17.1%	-3.95%	1.15%	11.4%	0.3%	–
NNC(=S)N/N=C/C(Cl)=C(\Cl)C(=O)O	-2.2%	-13.2%	1.8%	0.1%	-1.75%	–
CCOC(=O)C(C#N)(CCC#N)CCC#N	26.3%	6.8%	9.05%	9.4%	12.6%	–
CCCCCCn1cnc2c(=S)nc[nH]c21	24.6%	8.35%	10.8%	-0.65%	12.8%	–
CCOC(=O)C(C#N)C1CCCC(C)CC1 (stereo unspecified)	13%	6.5%	3.5%	34.1%	7.55%	2.65%
NC(N)=NC(N)=Nc1ccccc1Br	-20.9%	-19.5%	-4.4%	7.05%	-3.85%	–

SMILES	growth inhibition [1]	growth inhibition [2]	growth inhibition [3]	growth inhibition [4]	growth inhibition [5]	growth inhibition [6]
O=C(NCCCl)Nc1ccc2c(c1)CCC2	1.55%	3.3%	1.55%	10.8%	6.7%	–
CCOc1ccc2nc(/C=C/c3ccccc3)ccc2c1	13.9%	-3.65%	13.8%	9.85%	14.8%	–
CN(C)c1ccc(N=C2C=CC(=C(C#N)C#N)c3ccccc32)cc1	-24%	-6.05%	-14.2%	-20.9%	-50%	–
COC(=O)C(C)OC(=O)OCC(C)C (stereo unspecified)	-11.1%	-1.9%	0.15%	-2.95%	-11.8%	–
CCC1CCC2c3c([nH]c4ccccc34)C3C(=O)N(c4ccc(OC)cc4)C(=O)C3C2C1 (stereo unspecified)	-13.1%	-10.6%	3.5%	2.05%	24.4%	–
O=c1nc(Nc2ccccc2)ccn1C1OC(CO)C(O)C1O (stereo unspecified)	-7.95%	0.25%	0.2%	7.55%	5.85%	–
SCCNCc1ccco1	-31.4%	-68.5%	-15.9%	-32.6%	4.9%	–
CC(C)(C)SCCCCO	-7.3%	19.4%	-0.8%	-5.2%	-3.15%	–
CCOC(=O)C(Cc1ccccc1Cl)(Cc1ccccc1Cl)c1ccccc1	7.15%	-17.1%	-10.5%	-4.95%	1.3%	–
CCCCOC(OCCCC)C(OCCCC)OCCCC	18.9%	8.2%	19.8%	16.4%	38%	–
CSc1nc2c(c(=O)[nH]1)CC(=O)N2	0.35%	-5.75%	-7.25%	-12.2%	-3.1%	–
c1ccc2c(c1)CCC(C1=NC3CCCCC3N1)=N2 (stereo unspecified)	-1.25%	3.7%	1.1%	6.3%	1.85%	–
O=C(Nc1ccccc1O)C(O)C(O)C(O)C(O)CO (stereo unspecified)	35%	30.7%	38.8%	52.1%	58.8%	–
CC(Cc1ccccc1)NC(=O)C1CC2CCCCN2C1C (stereo unspecified)	4.95%	20.4%	57.2%	45.5%	48.6%	–
O=C1C=CC(=O)N1CCCCN1C(=O)C=CC1=O	18.8%	3.75%	-17.9%	-14.4%	-11.9%	–
O=C1CCCC2OC2[C@H]2CCCCCC[C@@H]12 (stereo partly specified)	2.5%	0.9%	4.8%	-2.35%	7.85%	–
COC(=O)c1cc(-c2ccc(N)cc2)c2c(=O)n(-c3ccccc3)[nH]c2n1	26.1%	19%	30.9%	-1.4%	6.45%	–
Nc1ccccc1C(=O)ONC(=O)c1ccccc1	99.5% (active)	99.6% (active)	99.5% (active)	99.3% (active)	99.3% (active)	99% (active)
O=C1N=NC(=O)N1c1ccccc1	-6.75%	4.3%	1%	-0.05%	2.35%	–
